SENP8 block-1: blocks human SENP8 cleavage of Nedd8 substrate. Q96LD8. recombinant SENP8, Nedd8 substrate fluorescence. inhibition, % at 20 µM. 360,000 tested, 0.64% active. AID 602440; in the data active = inhibition mostly above about 40%, no sharp cut-off; inactive = mostly below about 27%
Target sequence (Q96LD8 whole entry, looked up): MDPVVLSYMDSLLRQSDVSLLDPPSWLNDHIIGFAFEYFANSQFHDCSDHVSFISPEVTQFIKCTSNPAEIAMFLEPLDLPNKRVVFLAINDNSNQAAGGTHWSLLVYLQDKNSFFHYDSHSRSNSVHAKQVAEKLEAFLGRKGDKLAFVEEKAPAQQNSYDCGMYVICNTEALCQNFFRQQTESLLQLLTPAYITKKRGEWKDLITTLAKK
SENP8 block-2: blocks the human protease SENP8. Q96LD8. purified SENP8, Z-RLRGG-aminoluciferin cleavage, luminescence. inhibition, % at 10 µM. 330,000 tested, 1.2% active; in the data active = inhibition above about 50%
SENP6 block: inhibitors of human SENP6 protease; 330,000 tested, 1.8% active; Q9GZR1; inhibition, % at 10 µM; Recombinant SENP6 catalytic domain, aminoluciferin luminescence;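 active = inhibition above about 50% at the single tested dose, limit read from the data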;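 also: plate controls were DMSO wells with enzyme for no effect and DMSO wells lacking enzyme for full effect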
EBI2 block: blocks human EBI2 receptor beta-arrestin signaling. P32249. EBI2 beta-arrestin recruitment, luminescence, 7a,25-OHC stimulated. inhibition, % at 5 µM. 360,000 tested, 0.81% active. AID 651636; in the data active = inhibition above about 38%;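 also: enzyme fragment complementation signal reports receptor beta-arrestin coupling in cells; 0% = agonist plus DMSO wells and 100% = wells without agonist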
AHR act: activators of human aryl hydrocarbon receptor; P35869; 320,000 tested, 2.5% active; AHR-responsive luciferase reporter cells, luminescence; activation, % at 5 µM; in the data active = activation above about 47%;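 also: 0% = vehicle wells and 100% = reference agonist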
SENP7 block: SENP7 protease inhibition | Q9BQF6 | inhibition, % at 5 µM | AID 434973 | 330,000 tested, 1.5% active | recombinant SENP7, Z-RLRGG-aminoluciferin luminescence, 40 min;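 active = inhibition above about 50% at the single test dose, limit read from the data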;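 also: plate controls were DMSO with enzyme for no effect and no enzyme buffer wells for full effect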
Target sequence (Q9BQF6 706-1050 limits assumed): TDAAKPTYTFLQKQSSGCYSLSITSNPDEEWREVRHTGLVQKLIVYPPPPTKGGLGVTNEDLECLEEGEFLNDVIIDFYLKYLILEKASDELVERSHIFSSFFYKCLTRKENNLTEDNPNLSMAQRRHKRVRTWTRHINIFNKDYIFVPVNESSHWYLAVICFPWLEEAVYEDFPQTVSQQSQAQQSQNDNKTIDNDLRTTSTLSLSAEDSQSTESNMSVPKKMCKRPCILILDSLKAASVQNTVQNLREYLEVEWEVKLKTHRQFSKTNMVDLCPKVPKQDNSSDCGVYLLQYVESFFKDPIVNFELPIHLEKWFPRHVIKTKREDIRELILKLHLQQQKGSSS
Active calls of the source: *; i = inactive; nt = not tested or not shown. Sampled rows, rich in hits. Any-hit rate of the full collection: about 5%.

SMILES	SENP8 block-1	SENP8 block-2	SENP6 block	EBI2 block	AHR act	SENP7 block
CC(C)N1CCc2c(sc(NC(=O)c3nc4ccccc4s3)c2C(N)=O)C1	-28	0	24	10	21	2
O=C(CN1C(=O)CCC1=O)Nc1nc(-c2ccc(Cl)s2)cs1	9	-4	18	-4	78*	7
CN(C)S(=O)(=O)c1ccc(NC(=O)COC(=O)CC2CC3CCC2C3)cc1 (stereo unspecified)	3	-9	-14	-8	6	-13
CCCS(=O)(=O)NC(=O)C1(C)CCN(C(=O)CSc2ccccc2)C1 (stereo unspecified)	8	nt	nt	-13	nt	nt
Cc1cc(C)cc(C(=O)Nc2ccc(N3CCCC3)cc2)c1	12	66*	74*	1	-6	56*
O=C(NCc1cccnc1)c1ccc(-c2cc(Cl)ccc2Cl)o1	8	-1	-8	0	76*	0
CSc1nc(-c2ccccc2)cn1-c1ccc(NC(C)=O)cc1	8	0	41	26	14	23
CC1=C(O)c2ccccc2C(=O)C1=O	1	nt	nt	-1	nt	nt
COc1ccc2c(c1)c(C(=O)N/N=C/c1ccccc1Cl)c(C)n2C	-59	4	8	10	57*	-1
COc1cc(C(=O)Nc2nc3ccc(S(C)(=O)=O)cc3s2)cc(OC)c1C	-258	2	9	-7	3	0
O=C(N/N=C/c1cc(Cl)cc(Cl)c1O)c1ccncc1	6	-7	0	68*	19	11
CCCCN1CC(=O)N2[C@H]3c4ccc(OC)cc4OC[C@@H]3[C@H](C(=O)OCC)[C@]2(C)C1=O	12	3	-4	11	-1	-1
CCOc1ccc(CCNC(=O)COC(=O)c2cc(=O)[nH]c3ccccc23)cc1OCC	-135	-3	-6	-3	3	-10
O=C(O)c1ccc(N2CCCCC2)cc1O	11	1	7	3	2	0
N#CC1(NC(=O)CSc2nnc(C3CC3)n2N)CCCCC1	8	nt	nt	-6	nt	nt
CCCCn1c(N)c(C(=S)NC(=O)CC(C)(C)C)c(=O)n(C)c1=O	9	-4	-3	-5	-2	-8
O=C(C1=C(O)C(=O)N(c2ncccn2)C1c1ccc(Cl)cc1)c1ccco1 (stereo unspecified)	-30	-10	-6	-4	75*	12
COc1ccc(-c2nnc(SCC(=O)c3ccc(O)cc3O)o2)cc1	7	4	4	4	2	-5
COc1ccc([N+](=O)[O-])cc1N(CC(=O)N1CCCCC1)S(C)(=O)=O	10	2	5	0	-2	0
CCOC(CNC(=O)c1ccc2c(c1)ncn2-c1ccccc1OC)OCC	17	6	-22	0	0	-7
CN(C)c1ccc(NC(=O)C[n+]2ccccc2)cc1	10	0	-7	-4	2	-13
Cc1cc(Br)cc(/C=N/NC(=O)c2ccc3c(c2)OCO3)c1O	10	-7	13	20	62*	-1
CCCn1nc(NC(=O)c2ccncc2)c2cc3ccccc3nc21	-156	0	-4	-11	69*	0
COC(=O)c1ccc(Cn2cc([N+](=O)[O-])cn2)cc1	2	-4	-8	-12	1	8
Cc1ccc(C)c(S(=O)(=O)N2CCN(C(=O)Cc3sc(C)nc3-c3ccc(F)cc3)CC2)c1	15	nt	nt	23	nt	nt
SMILES	SENP8 block-1	SENP8 block-2	SENP6 block	EBI2 block	AHR act	SENP7 block
CC1=NN(S(=O)(=O)c2ccc(Cl)cc2Cl)C(=O)c2ccccc2O1	28	-4	-23	-8	5	-10
CC1CCN(c2nc(/C=C/c3ccccc3)nc3ccccc23)CC1	-140	-13	-7	4	72*	-6
NNc1ncnc2c1cnn2-c1ccccc1	-7	2	-7	-19	61*	3
CCOC(=O)COn1c(=O)c(-c2cc3ccccc3o2)[n+]([O-])c2ccccc21	-168	17	-8	-3	62*	26
OCCN(CCO)Cc1ccc(Br)cc1	11	-6	-10	-5	63*	-15
Cc1nc(-c2cccnc2)sc1C(=O)Nc1cccc(C(F)(F)F)c1	-3	8	4	25	18	-1
CSc1ccccc1C(=O)Nc1ccc2c(c1)OCO2	-1	-9	-8	2	54*	3
O=C(Cc1ccc(S(=O)(=O)N2CCOCC2)s1)Nc1cc(Cl)ccc1Cl	-2	-3	-13	-28	92*	6
c1cncc(CNc2ncnc3ccc(-c4ccc5c(c4)OCO5)cc23)c1	i	1	4	-3	53*	-4
COc1ccccc1/C=C/C=N/n1c(-c2n[nH]c3c2CCC3)n[nH]c1=S	26	-10	-11	3	55*	-6
C=C1CC(COc2cc(=O)oc3ccccc23)(c2ccccc2)OC1=O (stereo unspecified)	17	nt	nt	52*	nt	nt
Cc1ccc(NC(=O)CN(c2ccccc2F)S(C)(=O)=O)cc1	8	0	2	-7	2	2
CN(C)c1ccc(C=c2c3cc([N+](=O)[O-])ccc3n3c2cc(-c2ccccc2)[n+]3C)cc1	51*	nt	nt	14	nt	nt
Cc1nn(-c2ccccc2)c(C)c1/C=N/N1CCN(c2ccccn2)CC1	13	-5	0	-3	0	1
O=C(CN1C(=O)c2ccccc2C1=O)Nc1cccc2cccnc12	-2	-6	-5	7	1	1
COc1ccc(C(C#N)=Cc2ccc(OC)c(OC)c2)cc1	-152	nt	nt	4	nt	nt
Cc1cccc(C)c1NC(=O)/C(C#N)=C/c1ccc(-c2ccc(C(=O)O)cc2)o1	-54	6	29	5	2	-8
O=C(N(c1ccccc1)c1ccccc1)N(c1ccccc1)c1ccccc1	-13	-7	-29	7	0	0
COc1c2ccc(OCC/C(C)=C/C(=O)C=C(C)C)cc2nc2occc12	-161	-6	-5	0	76*	10
Cc1ccc(NC(=O)c2cc(C(=O)Nc3ccc(C)cc3)n(C)n2)cc1	-90	-3	-7	4	62*	-5
CC(=O)Nc1cccc(NC(=O)c2oc3ccccc3c2C)c1	nt	23	39	nt	113*	54*
Cn1cc(C(C[N+](=O)[O-])c2ccccc2)c2ccccc21 (stereo unspecified)	27	-6	-5	2	2	-7
CCc1ccc(Nc2nc(N)nc(CSc3nnnn3-c3ccccc3)n2)cc1	11	-1	-10	16	50*	-4
N#Cc1ccc(NC(=O)CCc2nc3ccccc3s2)cc1	10	0	6	-6	3	6
Cc1c(/C=N/NC(=O)CNc2ccccc2)c2ccccn2c1C(=O)c1ccccc1	-64	-19	-18	31	53*	-11
Cc1cc(N2CCN(c3ccccc3)CC2)nc(-c2ccccc2O)n1	-202	1	-24	-12	78*	4
CCOc1ccc(NC(=O)CN(C)C(=O)CC(NC(=O)c2ccccc2)c2ccccc2)cc1OCC (stereo unspecified)	-1	-4	-16	2	0	1
